ELG1 repair inh: blocks ELG1-dependent DNA repair in HEK293T cells. HEK293T ELG1-luciferase reporter, luminescence, 16 h; DNA damage induced by 5-fluorouridine. Potency, µM (highest dose often 46.1 µM), actives largely listed as inhibitors. 330,000 compounds, 2.3% hits; further: nearly all actives have a fitted effect of over 55% in size
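5-Fluorouridine DNA damage + compound/DMSO, 2,000 cells/well, 16 h, 37 °C/5% CO2. ONE-Glo, 30 min RT, luminescence. Readout = decrease in reporter signal.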
Coupling enz: counter-screen for Giardia aldolase inhibitors: coupling enzyme system; AID 2472; activity change, negative = inhibition, % at 58.2 µM, hits read low; 290,000 compounds, 0.67% hits; coupling enzyme system counterscreen, AmpLite Red fluorescence; in the data active means activity change below about -30%
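Counterscreen lacking aldolase: glyceraldehyde-3-phosphate coupling-enzyme reagent preincubated 10 min at RT with compound (at 57.5 uM final), then substrate/coupling system with AmpLite Red added; fluorescence read at 525/598 nm after 20 min RT.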
RORg inh: inhibitors of mouse ROR gamma transcriptional activity | Drosophila S2 Gal4-RORgamma UAS-luciferase reporter, 20 h | Potency, µM (doses to about 53.6 µM), usual class: inhibitors | 310,000 compounds, 5.4% hits; further: nearly all actives have a fitted effect of over 60% in size
Target sequence (P51450 whole entry, looked up, the tested form may be a part): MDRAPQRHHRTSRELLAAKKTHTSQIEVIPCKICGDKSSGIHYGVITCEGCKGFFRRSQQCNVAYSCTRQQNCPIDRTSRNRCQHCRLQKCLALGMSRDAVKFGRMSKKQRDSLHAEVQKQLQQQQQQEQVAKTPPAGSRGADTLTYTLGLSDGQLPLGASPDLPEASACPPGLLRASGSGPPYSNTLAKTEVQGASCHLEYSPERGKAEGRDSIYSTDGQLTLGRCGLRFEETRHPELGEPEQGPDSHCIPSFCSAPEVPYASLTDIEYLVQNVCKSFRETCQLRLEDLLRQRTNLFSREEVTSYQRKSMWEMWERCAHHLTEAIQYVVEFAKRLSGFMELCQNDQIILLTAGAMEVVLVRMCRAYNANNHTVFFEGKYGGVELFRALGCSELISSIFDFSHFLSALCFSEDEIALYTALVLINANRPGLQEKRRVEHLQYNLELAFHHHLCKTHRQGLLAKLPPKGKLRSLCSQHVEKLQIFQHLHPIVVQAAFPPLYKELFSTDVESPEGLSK
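Luminescence from a UAS-regulated Photinus luciferase reporter in stably transfected Drosophila Schneider cells is measured; decreased signal marks ROR gamma inhibition. Fusion expression is induced by 700 uM copper sulfate for 20 hr.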
TSHR antagonist: human thyrotropin receptor antagonism; 330,000 compounds, 0.2% hits; activity change, negative = inhibition, % at 11.5 µM; P16473; TSHR-expressing cells, TSH-stimulated cAMP HTRF, 2 h; stronger effect = lower value;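 active means activity change below a set negative limit, meaning inhibition stronger than a set level, cut at about -70% in these data; inconclusive means activity change between two set negative limits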
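Competitive HTRF cAMP read-out (cryptate anti-cAMP antibody, cAMP-d2; 30 min, room temperature) in freshly harvested TSHR cells. Compounds added before TSH at EC80 (4nM final), followed by 2 hours' incubation at 37 deg C.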
Gal4-VP16 FLuc: inhibits Gal4-VP16 luciferase reporter, ROR gamma counter-screen | Potency, µM (series often up to 53.6 µM), hits mostly inhibitors | 310,000 compounds, 3.5% hits | Drosophila S2 Gal4-VP16 UAS-luciferase, luminescence, 20 h | AID 2546;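 further: Gal4-VP16 expression switched on by copper sulfate through the metallothionein promoter; nearly all actives have a fitted effect of over 50% in size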
Hits are given with their value; i = inactive; ? = inconclusive; nt = not tested or not shown. Hits are enriched below; roughly 8% of the tested compounds scored in any of these assays. Unless noted, the call rests on the fitted dose curve; in most records, active means well fitted curve in the direction sought with a large enough effect; inconclusive means small, poorly fitted or top-dose-only effect, or another doubt; inactive means no such curve, though single readings can be large; an effect the other way counts as inactive or inconclusive.

SMILES | ELG1 repair inh | Coupling enz | RORg inh | TSHR antagonist | Gal4-VP16 FLuc
CC12CC(c3ccccc3O1)C(/C(N)=N/NC(=O)c1ccc(F)cc1)C(=O)N2 (stereo not given) | ? | i | 4.47µM | i | ?
COc1cc(C(=S)N2CCOCC2)cc(OC)c1OC(=O)c1ccc(C)cc1 | ? | i | ? | i | i
O=C(c1cccc(F)c1)N1CCC[C@@]2(CCN(c3ncccn3)C2)C1 | nt | i | i | nt | i
COCc1cc(C)nc(OCC(=O)N/N=C/c2cc(C)n(-c3c(C)cccc3C)c2C)c1C#N | i | i | ? | i | i
CCCCN(C)S(=O)(=O)c1ccc(C(=O)Nc2nnc(-c3cccs3)o2)cc1 | i | i | 0.32µM | i | 0.89µM
NCCCCCCNc1nc2c(N)ncnc2n1[C@@H]1O[C@@H]2COP(=O)(O)O[C@H]2[C@H]1O | nt | i | i | nt | i
Cc1ccnc(SC2CC(=O)N(c3ccc(Cl)cc3)C2=O)n1 (stereo not given) | i | i | ? | i | ?
CC(=O)c1cccc(NS(=O)(=O)c2ccc(N/C=C\C(=O)c3ccc(C)cc3)cc2)c1 | ? | i | i | i | ?
Cn1c(NN)nc2sc3c(c2c1=O)CC(C)(C)OC3 | i | i | 1.4µM | i | 3.5µM
COc1ccccc1NC(=O)C(C)Sc1nnc2ccccn12 (stereo not given) | i | nt | nt | i | nt
O=C(N/N=C/c1ccc2c(c1)OCO2)c1ccc(COc2cccc3cccnc23)cc1 | 18.3µM | i | i | i | i
CC1CN(S(=O)(=O)c2cccc(C(=O)OC/C(O)=C(\C#N)c3nc4ccccc4[nH]3)c2)CC(C)O1 (stereo not given) | ? | i | 11µM | i | ?
COc1c(C=O)c(=O)[nH]c2c(OC)cccc12 | nt | i | i | nt | i
CCOC(=O)c1nnn(-c2ccc([N+](=O)[O-])cc2)c1C | ? | i | i | i | i
Cc1cc(Cl)ccc1N(CC(=O)N=Nc1c(O)[nH]c2ccccc12)S(C)(=O)=O | i | i | i | i | i
S=C1NC2(CCCCC2)N=C1c1ccccc1 | i | i | 3.16µM | i | 3.55µM
CCN(CC(=O)Nc1ccc2c(c1)OCCO2)C(=O)c1cc(Cl)nc2ccccc12 | i | nt | nt | i | nt
Cc1nn(-c2ccccc2)c(C)c1/C=N/N1CCN(Cc2ccccc2)CC1 | nt | i | i | i | i
C=C(C(=O)c1ccccc1)C(C)C(=C)C(=O)c1ccccc1 | 20.6µM | i | 12.6µM | i | 11.2µM
Cc1ccc(O)c(NC(=S)NC(=O)Cc2ccc(Cl)cc2)c1 | i | i | 12.6µM | i | 11.2µM
CCCCN(C(=O)C1CC(=O)N(c2ccc(C)cc2)C1)c1c(N)n(CCC)c(=O)[nH]c1=O (stereo not given) | i | nt | nt | i | nt
COc1ccccc1-c1nnc(NC(=O)C(C)SC2=NCCS2)s1 (stereo not given) | ? | i | 12.6µM | i | ?
CCNC(=S)N/N=C/c1ccc(OCc2ccc(C(=O)OC)cc2)cc1 | i | i | 3.2µM | i | ?
CC(=O)c1cccc(N(C(=O)CNC(=O)c2cccs2)C(C(=O)NCC2CCCO2)c2ccccc2)c1 (stereo not given) | i | i | i | i | i
COc1ccc(CC(=O)NNC(=O)COc2ccc(Cl)cc2C)cc1S(=O)(=O)N1CCOCC1 | ? | nt | nt | i | nt
SMILES | ELG1 repair inh | Coupling enz | RORg inh | TSHR antagonist | Gal4-VP16 FLuc
CCc1ccc(-n2ccc(=O)c(C(=O)O)n2)cc1 | i | i | i | i | i
COc1ccc(-c2n[nH]c(C)c2-c2cnn(-c3ccccc3)c2)c(O)c1C | ? | i | 11µM | i | ?
Cc1cccnc1NC(=O)c1cccc(S(=O)(=O)NCc2ccccc2)c1 | i | nt | nt | i | nt
c1ccc(CNc2nc3ccccc3[nH]2)cc1 | ? | i | ? | i | i
Cc1ccc(NC(=S)Nc2ccccn2)cc1C | ? | i | 0.71µM | i | 3.2µM
CCc1c(C)nc2cc(-c3ccc(OC)c(OC)c3)nn2c1NCC1CC1 | 15µM | i | 11µM | i | 4.5µM
COc1ccc(CNc2ncncc2-c2ccc(N(C)C)cc2)c(OC)c1 | nt | i | i | nt | i
CC(C)C(=O)NC(Nc1cc(C(F)(F)F)ccc1Cl)C(Cl)(Cl)Cl (stereo not given) | i | i | i | i | i
COC(=O)c1[nH]c2ccc(Cl)cc2c1NC(=O)CN1CCc2cc(OC)c(OC)cc2C1 | 9.2µM | i | i | i | ?

Screening data deposited in PubChem by National Center for Advancing Translational Sciences (NCATS).
